The test system of test [1] is HIV-1 nucleocapsid protein NCp7 (binding to TG oligonucleotide). The test can be described thus: HIV Nucleocapsid (AID 346).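 Note: potency is the fitted concentration of half-maximal effect; potency is for inhibitors that block NC binding and lower polarization.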 The following applies: HIV-1 NC / fluorescein-TGTGTGTG probe, fluorescence polarization. An outline of the steps: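 NCp7 100 nM + fluorescein TG4xF 10 nM; Hepes pH 7.5/250mM NaCl/1uM ZnCl2/0.004% PEG 20000; 1 hr RT; FP, 45 s exposure; oligo-only wells as negative control.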

The target of test [2] is Cytochrome P450 3A4 (Homo sapiens) (UniProt P08684). As to the kind of experiment: qHTS Assay for Activators of Cytochrome P450 3A4 (AID 885; active = well fitted curve in the direction sought with a large enough effect; an effect the other way counts as inactive or inconclusive; note: nearly all actives have a fitted effect of over 65% in size). An outline of the steps: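 Activators are scored by enhanced luminescence from CYP3A4 conversion of luciferin-PPXE (25uM, equal to KM) to luciferin, after 60 min at RT with an NADPH-regenerating system.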
(In general: Quantitative high-throughput screening tests each substance at several concentrations.)

Test [3] addresses Bile acid receptor (Homo sapiens) (UniProt Q96RI1). The test can be described thus: qHTS assay for small molecule antagonists of farnesoid X receptor signaling (AID 588526; calls by dose curve; note: % is set by controls: 0 for no effect and ±100 for the full control effect). The essentials:
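Beta-lactamase reporter antagonist mode: HEK293T FXR-UAS-bla cells, titrated compound, CDCA stimulation, 16 h 37 C, CCF4 dye 2 h RT. Data normalized to CDCA 50 uM and DMSO; Hill-fit IC50.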

Test [4] deals with Endonuclease 4 (Escherichia coli (strain K12)) (UniProt P0A6C1). The test can be described thus: Counterscreen for APE1 Inhibitors: qHTS Assay for Inhibitors of Endonuclease IV (AID 2565; active = well fitted curve in the direction sought with a large enough effect; an effect the other way counts as inactive or inconclusive; note: potency is the fitted concentration of half-maximal effect). The essentials: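 Incision of a double-stranded 50 nM TAMRA/BHQ-2 abasic substrate was followed kinetically (525/598 nm, reads every 60 s) after 15 min enzyme–compound preincubation with 2 nM EndoIV in pH 7.5 Tris buffer with MgCl2, DTT and Tween-20; concentration-response format.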

The target in test [5] is DNA repair nuclease/redox regulator APEX1 (Homo sapiens) (UniProt P27695). As to the kind of experiment: Confirmation qHTS Assay for Inhibitors of the Human Apurinic/apyrimidinic Endonuclease 1 (APE1) (AID 2572; active = well fitted curve in the direction sought with a large enough effect; an effect the other way counts as inactive or inconclusive; note: potency is the fitted concentration of half-maximal effect; nearly all actives have a fitted effect of over 30% in size). The note with it: purified APE1, fluorogenic abasic-site DNA cleavage. The essentials: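 Double-stranded THF abasic-site substrate (50 nM final), 5'-TAMRA/3'-BHQ-2; APE1 incision raises fluorescence. Enzyme preincubated with compound 15 min at room temperature before substrate; kinetic read Ex 525/Em 598 nm, signal difference between third and first reads.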

Test [6] is described as follows: qHTS Assay for Inhibitors of Fructose-1,6-bisphosphate Aldolase from Giardia Lamblia: Giardia lamblia growth inhibition (AID 2785; active = well fitted curve in the direction sought with a large enough effect; an effect the other way counts as inactive or inconclusive; note: % is set by controls: 0 for no effect and ±100 for the full control effect; nearly all actives have a fitted effect of over 70% in size). An outline of the steps: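 Whole-parasite growth test: Giardia WB trophozoites in TYI-S-33 (pH 7.0), 100 per well, incubated 48 h at 37C with compound. ATP content was read by ATPlite luminescence.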
Test [7] is described as follows: qHTS Assay for Inhibitors of Fructose-1,6-bisphosphate Aldolase from Giardia Lamblia: Mammalian cellular toxicity (AID 2786; active = well fitted curve in the direction sought with a large enough effect; an effect the other way counts as inactive or inconclusive;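 note: compound exposure lasted 48 h before reading; % is set by controls: 0 for no effect and ±100 for the full control effect; nearly all actives have a fitted effect of over 60% in size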). An outline of the steps:
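Mammalian cytotoxicity surrogate: Chinese hamster ovary cells exposed to compound for 48 h at 37 °C. Cellular ATP then measured with ATPlite reagent, 20 min incubation.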

Test [8] concerns the target Fructose-bisphosphate aldolase (Giardia intestinalis (strain ATCC 50803 / WB clone C6)) (UniProt A8B2U2). The test can be described thus: qHTS Assay for Inhibitors of Fructose-1,6-bisphosphate Aldolase from Giardia Lamblia: Primary screen confirmation (AID 2787; active = well fitted curve in the direction sought with a large enough effect; an effect the other way counts as inactive or inconclusive;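 note: aldolase product measured through coupled diaphorase step turning resazurin into fluorescent resorufin; series mostly up to about 58 µM; % is set by controls: 0 for no effect and ±100 for the full control effect; nearly all actives have a fitted effect of over 45% in size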). The essentials: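 FBPA (40 nM in enzyme reagent, with 30 uM ZnCl2) was preincubated 10 min at RT with compound up to 57.5 uM final. Substrate plus coupled detection system was then added, and fluorescence (525/598 nm) was read after 20 min at RT.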

Test [9] concerns the target Fructose-bisphosphate aldolase A (Oryctolagus cuniculus) (UniProt P00883). As to the kind of experiment: qHTS Assay for Inhibitors of Fructose-1,6-bisphosphate Aldolase from Giardia Lamblia: Rabbit FBPA Selectivity (AID 2794; active = well fitted curve in the direction sought with a large enough effect; an effect the other way counts as inactive or inconclusive; note: % is set by controls: 0 for no effect and ±100 for the full control effect; nearly all actives have a fitted effect of over 60% in size). An outline of the steps:
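AmpLite Red readout, ex/em 525/598 nm. Rabbit FBPA, GAP-linked coupling enzymes; 10 min cpd preincubation, then 20 min after substrate, both RT. Concentration-response up to 57.5 uM final.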

The nature of test [10]: qHTS Assay for Inhibitors of Fructose-1,6-bisphosphate Aldolase from Giardia Lamblia: Coupling assay counterscreen confirmation (AID 2795; active = well fitted curve in the direction sought with a large enough effect; an effect the other way counts as inactive or inconclusive; note: % is set by controls: 0 for no effect and ±100 for the full control effect; nearly all actives have a fitted effect of over 55% in size). The essentials:
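GAPDH-coupled counterassay lacking aldolase; compound range up to 57.5 uM final; 10 + 20 min RT incubations; AmpLite Red fluorescence, 525/598 nm.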

The target of test [11] is Estrogen receptor (Homo sapiens) (UniProt P03372). As to the kind of experiment: qHTS assay for small molecule agonists of estrogen receptor alpha signaling (AID 588514; calls by dose curve;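 note: 0% = vehicle only and 100% = reference agonist; nearly all actives have a fitted effect of over 70% in size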). The essentials:
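EC50 and efficacy came from Hill fits of beta-lactamase reporter signal (CCF4 dye, 2 h at room temperature) scaled between DMSO and 20 nM 17-beta-estradiol. Agonist mode: HEK293 ER-alpha-UAS-bla cells in charcoal/dextran-stripped serum medium, 18 h compound exposure at 37 C.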

Test [12] has as its target Androgen receptor (Homo sapiens) (UniProt P10275). As to the kind of experiment: qHTS assay for small molecule agonists of androgen receptor signaling (AID 588515; active = well fitted curve in the direction sought with a large enough effect in the signal ratio, with a control signal flat; the % refers to the signal ratio; note: % is set by controls: 0 for no effect and ±100 for the full control effect). The following applies: AR-UAS-bla HEK293, beta-lactamase ratio, agonist 16 h; active compounds read high. The essentials: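 Stimulation of an AR-responsive β-lactamase reporter in GripTite HEK293 cells was measured after 16 h compound exposure at 37 °C, via CCF4 fluorescence after 2 h RT. EC50 from Hill fits, normalized to R1881 at 30 nM.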

Test [13] can be described thus: qHTS assay to identify small molecules that stimulate interleukin-8 (IL-8) secretion (AID 651758; active = well fitted activation curve with a large enough effect in the signal ratio; the % refers to the signal ratio; note: potency is the fitted concentration of half-maximal effect). The essentials:
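Secreted IL-8 measured homogeneously by TR-FRET (two labelled anti-IL-8 antibodies, 1-3 h at room temperature) after a 16 h, 37 C compound treatment of THP-1 cells at 2000 cells/well.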

Test [14] can be described thus: Counterscreen for APE1 Inhibitors: Fluorescent Dye Displacement Assay (AID 2564; active = well fitted curve in the direction sought with a large enough effect; an effect the other way counts as inactive or inconclusive;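 note: loss of thiazole orange fluorescence as the dye is displaced from duplex DNA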; note: potency is the fitted concentration of half-maximal effect). The essentials:
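Endpoint fluorescence read at 480 nm excitation / 540 nm emission; DNA-binding compounds lower signal by displacing 250 nM Thiazole Orange from 50 nM dsDNA containing a tetrahydrofuran abasic site, Tris-HCl pH7.5 buffer with NaCl and MgCl2.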

These results are taken from PubChem BioAssay (NCATS).

A number with no mark means an inactive call. Results filed as inconclusive are left out. This is one part of the list. Calls of active or inactive are those of the source. Unless noted, the rule behind the calls is not given here.

DNA repair nuclease/redox regulator APEX1 (Homo sapiens), sequence (P27695 whole entry, looked up): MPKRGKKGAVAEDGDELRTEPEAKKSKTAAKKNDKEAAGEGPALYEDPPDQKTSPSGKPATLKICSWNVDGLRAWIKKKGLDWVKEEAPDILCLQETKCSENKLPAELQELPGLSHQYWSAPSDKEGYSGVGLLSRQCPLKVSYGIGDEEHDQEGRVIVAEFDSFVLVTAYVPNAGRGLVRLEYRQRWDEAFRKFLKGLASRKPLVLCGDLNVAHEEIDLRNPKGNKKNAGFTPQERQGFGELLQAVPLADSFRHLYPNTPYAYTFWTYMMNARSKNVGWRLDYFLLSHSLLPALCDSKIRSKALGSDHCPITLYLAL
Cytochrome P450 3A4 (Homo sapiens), sequence (P08684 whole entry, looked up): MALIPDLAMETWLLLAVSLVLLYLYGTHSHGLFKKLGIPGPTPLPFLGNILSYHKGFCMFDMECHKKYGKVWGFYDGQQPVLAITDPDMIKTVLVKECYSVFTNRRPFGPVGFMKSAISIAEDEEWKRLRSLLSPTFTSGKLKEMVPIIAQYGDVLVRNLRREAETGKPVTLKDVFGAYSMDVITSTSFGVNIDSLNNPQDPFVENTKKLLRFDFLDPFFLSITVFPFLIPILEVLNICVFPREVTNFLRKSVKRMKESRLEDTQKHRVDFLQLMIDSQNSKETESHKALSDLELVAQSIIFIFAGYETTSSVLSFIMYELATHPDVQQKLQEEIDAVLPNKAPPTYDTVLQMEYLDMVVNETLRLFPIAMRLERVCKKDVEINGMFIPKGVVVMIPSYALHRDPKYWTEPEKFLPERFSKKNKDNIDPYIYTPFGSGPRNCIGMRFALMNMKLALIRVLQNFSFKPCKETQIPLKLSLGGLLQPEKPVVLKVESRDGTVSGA
Estrogen receptor (Homo sapiens), sequence (P03372 whole entry, looked up): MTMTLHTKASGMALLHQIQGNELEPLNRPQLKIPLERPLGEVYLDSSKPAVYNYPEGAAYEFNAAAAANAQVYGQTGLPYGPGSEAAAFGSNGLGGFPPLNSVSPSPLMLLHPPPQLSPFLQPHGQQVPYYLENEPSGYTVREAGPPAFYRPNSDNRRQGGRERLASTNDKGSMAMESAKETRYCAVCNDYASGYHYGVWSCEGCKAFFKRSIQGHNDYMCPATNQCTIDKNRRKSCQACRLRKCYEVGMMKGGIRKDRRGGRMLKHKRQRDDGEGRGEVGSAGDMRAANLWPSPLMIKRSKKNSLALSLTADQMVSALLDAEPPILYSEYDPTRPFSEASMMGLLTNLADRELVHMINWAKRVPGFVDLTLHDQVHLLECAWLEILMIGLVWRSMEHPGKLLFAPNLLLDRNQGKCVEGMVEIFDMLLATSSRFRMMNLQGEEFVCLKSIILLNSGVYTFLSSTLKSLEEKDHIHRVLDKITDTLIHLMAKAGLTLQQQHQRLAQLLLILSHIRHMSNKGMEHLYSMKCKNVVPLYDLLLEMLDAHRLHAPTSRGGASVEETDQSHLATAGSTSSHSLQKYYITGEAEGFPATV
Bile acid receptor (Homo sapiens), sequence (Q96RI1 whole entry, looked up): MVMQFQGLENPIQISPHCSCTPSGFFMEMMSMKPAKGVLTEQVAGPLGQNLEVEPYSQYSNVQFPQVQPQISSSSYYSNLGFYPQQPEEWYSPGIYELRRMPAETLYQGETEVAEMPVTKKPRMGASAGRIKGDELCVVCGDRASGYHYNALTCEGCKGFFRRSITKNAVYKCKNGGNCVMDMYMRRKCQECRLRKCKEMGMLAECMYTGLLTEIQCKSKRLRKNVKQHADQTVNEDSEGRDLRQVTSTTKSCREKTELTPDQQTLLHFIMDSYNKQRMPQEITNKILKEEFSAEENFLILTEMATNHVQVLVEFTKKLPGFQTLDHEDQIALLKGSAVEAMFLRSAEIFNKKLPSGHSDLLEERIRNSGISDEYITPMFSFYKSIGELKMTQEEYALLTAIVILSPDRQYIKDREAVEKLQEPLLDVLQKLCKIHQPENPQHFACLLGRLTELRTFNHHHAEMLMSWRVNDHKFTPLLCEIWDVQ
Fructose-bisphosphate aldolase A (Oryctolagus cuniculus), sequence (P00883 whole entry, looked up): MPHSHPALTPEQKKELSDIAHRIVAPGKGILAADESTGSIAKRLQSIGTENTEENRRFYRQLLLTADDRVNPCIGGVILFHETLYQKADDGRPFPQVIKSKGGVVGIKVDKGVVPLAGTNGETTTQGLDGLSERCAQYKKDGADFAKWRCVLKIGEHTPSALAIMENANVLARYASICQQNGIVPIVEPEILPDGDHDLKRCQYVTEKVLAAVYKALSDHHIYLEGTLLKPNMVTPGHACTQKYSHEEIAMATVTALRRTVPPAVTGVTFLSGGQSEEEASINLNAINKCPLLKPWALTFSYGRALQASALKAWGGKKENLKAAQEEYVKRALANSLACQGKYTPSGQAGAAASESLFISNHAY
Androgen receptor (Homo sapiens), sequence (P10275 whole entry, looked up): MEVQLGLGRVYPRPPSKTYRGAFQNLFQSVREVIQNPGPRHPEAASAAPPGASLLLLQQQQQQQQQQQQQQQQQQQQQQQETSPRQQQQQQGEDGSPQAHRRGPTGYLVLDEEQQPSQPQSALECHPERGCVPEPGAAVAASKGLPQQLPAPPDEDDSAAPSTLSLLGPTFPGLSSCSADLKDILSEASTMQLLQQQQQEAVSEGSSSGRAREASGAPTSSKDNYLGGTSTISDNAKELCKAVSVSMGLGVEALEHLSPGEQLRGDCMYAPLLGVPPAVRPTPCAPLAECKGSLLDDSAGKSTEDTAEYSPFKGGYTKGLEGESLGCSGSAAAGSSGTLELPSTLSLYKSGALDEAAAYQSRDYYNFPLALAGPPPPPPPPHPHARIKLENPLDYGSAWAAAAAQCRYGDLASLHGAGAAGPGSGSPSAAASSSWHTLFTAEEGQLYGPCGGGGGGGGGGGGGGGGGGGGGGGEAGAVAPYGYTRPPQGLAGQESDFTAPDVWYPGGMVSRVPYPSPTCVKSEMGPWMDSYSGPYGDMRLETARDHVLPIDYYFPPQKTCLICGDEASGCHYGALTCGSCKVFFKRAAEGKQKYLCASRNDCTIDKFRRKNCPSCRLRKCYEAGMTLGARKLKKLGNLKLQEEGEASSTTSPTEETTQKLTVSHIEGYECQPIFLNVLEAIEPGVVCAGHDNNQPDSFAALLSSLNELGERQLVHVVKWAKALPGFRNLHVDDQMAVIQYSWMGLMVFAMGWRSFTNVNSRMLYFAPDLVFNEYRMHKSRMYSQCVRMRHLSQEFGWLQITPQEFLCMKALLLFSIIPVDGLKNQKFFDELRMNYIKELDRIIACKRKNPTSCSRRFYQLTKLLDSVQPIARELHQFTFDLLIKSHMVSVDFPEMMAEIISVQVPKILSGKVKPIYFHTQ
Fructose-bisphosphate aldolase (Giardia intestinalis (strain ATCC 50803 / WB clone C6)), sequence (A8B2U2 whole entry, looked up): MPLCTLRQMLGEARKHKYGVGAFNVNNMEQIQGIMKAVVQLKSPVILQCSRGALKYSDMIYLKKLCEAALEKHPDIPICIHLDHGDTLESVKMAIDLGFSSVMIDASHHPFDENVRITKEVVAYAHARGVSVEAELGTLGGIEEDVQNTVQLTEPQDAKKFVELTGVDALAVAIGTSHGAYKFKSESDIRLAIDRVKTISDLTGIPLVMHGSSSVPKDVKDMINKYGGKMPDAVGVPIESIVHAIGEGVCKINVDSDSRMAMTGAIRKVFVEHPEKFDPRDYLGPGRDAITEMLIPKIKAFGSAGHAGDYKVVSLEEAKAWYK

Take `COc1cccc(Cn2c(=O)c(-c3cn(C)c4ccccc34)nc3cncnc32)c1`: the Potency in test [1] is above 20 µM.

With `COc1ccc(CNc2ncncc2-c2ccccc2Cl)c(OC)c1`, the Potency in test [1] is above 20 µM.

On to `COCCn1c(=O)c(-c2ccccc2)nc2cnc(Nc3ccccc3)nc21`, for which the Potency in test [1] was above 20 µM.

Consider `COc1ccc2[nH]cc(CCNc3ncncc3-c3ccccc3Cl)c2c1`, for which the Potency in [1] is above 20 µM.

In the case of `Oc1cc(Cl)c(Cl)c(Cl)c1Cl`, the Potency result in [2] was “inactive”.

Take `CN(C)c1ccc(N=Nc2ccccc2)cc1`: the result in test [3] was inactive.

As for `c1ncc(-c2ccc3c(c2)OCO3)c(NCCc2cnc[nH]2)n1`, the Potency in test [1] is above 20 µM.

With `Oc1cc(Cl)c(Cl)c(Cl)c1`, the Potency entry in test [2] was “inactive”.

In the case of `CS(=O)(=O)N1CCC2(CC1)CN(c1ccccn1)C2`, in [1], the Potency was above 20 µM.

Regarding `COCCn1c(=O)c(C)nc2cnc(N(C)C)nc21`, the Potency in test [1] is above 20 µM.

As for `Cn1c(=O)c(-c2cccs2)nc2cnc(Oc3ccccc3)nc21`, in test [1], the Potency is above 20 µM.

Consider `O=C(O)c1cc[c]([Sb](=[O])([OH])[OH])cc1[N+](=O)[O-]`, for which the Potency is 10 µM (active) in [4] and 0.0562 µM (active) in test [5].

For `CS(=O)(=O)Nc1cccc(-c2nccc(NCc3ccccc3)n2)c1`, the Potency in test [1] was above 20 µM.

As for `COCCn1c(=O)c(-c2ccc(OC)cc2)nc2cnc(Oc3cccc(Cl)c3)nc21`, the Potency in test [1] was above 20 µM.

For `COc1ccc(NC(=O)N2CC3(CCN(C(=O)c4cnccn4)CC3)C2)cc1`, the Potency in test [1] is above 20 µM.

On to `CN(C)C(=O)c1ccc(-c2cncnc2N(C)Cc2ccco2)cc1`, for which the Potency in [1] is above 20 µM.

On to `COC(=O)N1CCC2(CCN(C(=O)Nc3cccc(F)c3)CC2)CC1`, for which the Potency in test [1] was above 20 µM.

In the case of `CN(C)c1ncc2nc(CCc3ccccc3)c(=O)n(Cc3cccs3)c2n1`, the Potency in [1] was above 20 µM.

For `Fc1ccc(Nc2ncnc3ccc(-c4ccoc4)cc23)cc1`, the Potency in [1] is above 20 µM.

In the case of `Nc1ccc(-c2ccc(N)c(Cl)c2)cc1Cl`, the Potency result in [2] is “inactive”.

For the compound `Cc1noc(C)c1C(=O)N1CCC2(CCCN(c3ccncc3)C2)CC1`, the Potency in test [1] is above 20 µM.

Turning to `CCCCC(=O)N/N=C/c1c(O)n(-c2ccccc2)c(=O)[nH]c1=O`, the result in test [6], in test [7], in test [8], in test [9] and in [10] was inactive.

For the compound `Cn1c(=O)cnc2cnc(Nc3ccccc3)nc21`, the Potency in [1] was above 4 µM.

For the compound `N#Cc1cccc(NC(=O)N2CCCC3(CCN(C(=O)c4ccco4)CC3)C2)c1`, in test [1], the Potency is above 4 µM.

Regarding `BrCC(Br)(Br)Br`, the Potency entry in test [11] was “inactive”. In addition, the activation in test [12] was 1.19%. In test [13], the Potency was 42.2 µM (active).

On to `Fc1ccc(Nc2nc(-c3cccnc3)nc3ccccc23)cc1`, for which the Potency in test [1] was above 20 µM.

As for `COC(=O)N1CCC2(CCCN(C(=O)Nc3ccccc3)C2)CC1`, the Potency in [1] was above 20 µM.

With `Cc1c(C(=O)O)cccc1-n1c(C)cc(/C=C2\C(=O)NC(=O)N(c3ccc4c(c3)OCO4)C2=O)c1C`, the Potency entry in test [14] and in test [4] was “inactive” throughout. The Potency in test [5] is 12.6 µM (active).

Take `O=C(OCC1O[C@@H](OC(=O)c2cc(O)c(O)c(O)c2)[C@@H](OC(=O)c2cc(O)c(O)c(O)c2)[C@@H](OC(=O)c2cc(O)c(O)c(O)c2)[C@@H]1OC(=O)c1cc(O)c(O)c(O)c1)c1cc(O)c(O)c(O)c1` (stereo not given in full): the Potency was 3.98 µM (active) in test [14] and 0.0063 µM (active) in test [5].

Take `CN(C)c1ncc2nc(-c3ccc(Cl)cc3)c(=O)n(C3CC3)c2n1`: the Potency in test [1] was above 20 µM.
